About 83,000 compounds went through this panel and 20% of them were active in at least one assay; those are over-represented in the sample as a whole.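 The endpoint reported here, percent growth, reads 100 for growth as untreated, 0 for no net growth and -100 for all cells dead.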 Unmarked numbers belong to inactive results. Activity calls are given as the source filed them. Rule for the calls: active = growth percent below 10; inactive = the rest.

The experiment deals with HL-60(TB) leukemia. The experiment in a line: NCI-60 one-dose screen, 48 h (100 = growth as untreated, 0 = no growth, -100 = all killed). The conditions noted are these: 10 µM unless noted.
For the compound `Cc1cc(Cl)nc(N2CCN(CCNc3ccnc4cc(Cl)ccc34)CC2)n1`, the growth was 27.8%.
Then `O=C1CCCCCCCCC(O)C(O)CCCC(c2cccs2)O1` (stereo not given), with 77.9%; and `NCCCCCCNc1cc(-c2cccc(OC(F)(F)F)c2)nc2ccc(N3CCCC3)cc12`, with -60.2% (active); and `CCOS(=O)(=O)c1c(C(C)C)cc(C(C)C)cc1C(C)C`, with 89%.
`CCCCCCCCn1ccc2cc(NC(=O)CN3CCN(c4cc(C)nc(Cl)n4)CC3)ccc21`: the growth was 83.3%.
`COc1cc(/C=C/C(=O)/C=C/c2ccc(-n3ccnc3C)cc2)ccc1O`: the growth is 49.5%.
Turning to `COc1ccc(-c2cc(-c3ccc(N(C)C)cc3)nc(NC(=O)c3ccncc3)n2)cc1`, the growth is 113%.
For `COc1cc2cc(Oc3ccc(NC(=O)Nc4ccc(Cl)c(Cl)c4)cc3)c(C)nc2cc1OCCN1CCCCC1`, the growth is 44.1%.
Turning to `CN1CCN(C(=O)c2ccc(NC(=O)c3cc4c(nn3)NCCN4Cc3cc(Cl)ccc3Cl)cc2)CC1`, the growth was 43%.
As for `c1ccc(C2NCCNC2c2ccccc2)cc1` (stereo not given), the growth was 103%.
In the case of `O=C(O)COc1ccc2c(=O)c3sc4c(=O)c5ccccc5c(=O)c4c3c(=O)c2c1`, the growth was 42.7%.
For the compound `O=C(CCl)Nc1cc(O)c2c(c1)C(=O)c1cccc(O)c1C2=O`, the growth is -44.4% (active).
Consider `CCOC(=O)c1c(C)nc2c(c1N)C(=O)C(=O)N2CCc1ccc(OC)c(OC)c1`, for which the growth was 65.6%.
In the case of `CC1SC(c2ccc(OCc3ccccc3)cc2)N(NC(=O)C(O)(c2ccccc2)c2ccccc2)C1=O` (stereo not given), the growth is 14.5%.
As for `CC(=O)N(C)c1ccc(Nc2ccc(Nc3ccc(N(C)C(C)=O)cc3)c3c2C(=O)c2ccccc2C3=O)cc1`, the growth was 77%.
For `Cc1cc(=O)n2n1-c1ccc(Cl)cc1NC(=O)C2`, the growth was 101%.
With `COc1ccc(Cc2cnc(NC(=O)c3sc4ccccc4c3Cl)s2)cc1`, the growth is -50.3% (active).
For the compound `COc1ccc(/C=C/c2cc(N3CCOCC3)c3cc(F)c(F)cc3n2)cc1OC`, the growth is -8.49% (active).
As for `O=C(Nc1ccncc1)C(=O)c1cn(S(=O)(=O)c2cccc3ccccc23)c2ccccc12`, the growth is 64%.
On to `Nc1ncnc(N)c1NC(=O)c1ccc(OCc2ccccc2)cc1`, for which the growth is 108%.
Then `CC(C)N(CCOC(=O)Nc1ccccc1Cl)C(C)C`, with 103%; and `Nc1[nH]nc(Nc2ccccc2)c1-c1nc2ccccc2s1`, with 16.6%.
As to `CC(C)=CCC[C@](C)(O)[C@H]1CC[C@]2(C)[C@@H]1CC[C@@H]1[C@@]3(C)C/C(=C/c4cccc([N+](=O)[O-])c4)C(=O)C(C)(C)[C@@H]3CC[C@]12C`, the growth was 68.4%.
Regarding `O=C1OCC2=C1C(c1ccc3c(c1)OCO3)CC(=O)N2c1cccc(Cl)c1` (stereo not given), the growth is 95.6%.
`CCCCCc1cc[n+](CC(=O)c2ccc([N+](=O)[O-])cc2)cc1`: the growth is 102%.
Regarding `c1ccc2nc(N3CCOCC3)c(N3CCCCC3)nc2c1`, the growth was 98.9%.
With `NCC(=O)NC(CC(=O)O)C(=O)O` (stereo not given), the growth was 90.7%.
Regarding `[O-]/[N+](=C\C=C\c1ccccc1)c1ccccc1`, the growth is 82.3%.
In the case of `C=C1C(=O)C2CCC1C2` (stereo not given), the growth was 95.9%.
Turning to `Cn1cc(-c2noc(C(=O)c3cn(C)c4ncccc34)n2)c2ccccc21`, the growth is 98.6%.
For `O=S(=O)(NCCNc1nccc(-c2c(-c3cccc(O)c3)nc3occn23)n1)c1ccc(C(F)(F)F)cc1`, the growth is 79.1%.
As for `COC1=CC(=O)C(OC)=C(O)C1=O`, the growth was 107%.
Then `O=C(Nc1ccc2ncnc(Nc3cccc(C(F)(F)F)c3)c2c1)c1cccs1`, with 47.9%; and `Nc1ccc(C2=CC(c3ccc(Cl)cc3)N3C=CSC3=N2)cc1` (stereo not given), with -19.3% (active).
The figure for `COc1cc2nc(Nc3cccc(NC(C)=O)c3)nc(N)c2cc1OC` is 102%; for `O=C(O)CCCN1C(=O)NC2(C1=O)c1ccccc1-c1ccccc12` it is 101%.
Then `CCC(CCCN1C(=O)c2ccccc2C1=O)Nc1cc(OC)cc2cccnc12` (stereo not given), with 86.1%; and `Cc1ccc(C2SCC(=O)N2Cc2ccccc2)cc1` (stereo not given), with 96.1%; and `N=C(N)c1ccc(-c2ccc(-c3ccco3)o2)cc1F`, with -17.1% (active).
Regarding `CCN(CC)c1ccc(/C=N/NC(=O)c2ccc(S(C)(=O)=O)cc2)c(O)c1`, the growth is -18.5% (active).

The values are drawn from PubChem BioAssay (NCI).
